Test results taken from PubChem BioAssay AID2016 (NMMLSC, 2009).
Out of some 330,000 compounds screened, about 1,700 (0.52%) were called active. Only a selection was taken, and actives are over-represented in it overall. Values without a mark were called inactive.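 How the source made its calls: active means GFP response versus DMSO above a set limit, roughly screen mean plus 3 SD (cut at about 180% in these data); inconclusive means fewer than 70 cells counted for a yeast strain; inactive means the rest.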

Assay: TOR pathway GLN3 branch reporter MEP2-GFP changes – S. cerevisiae, multiplex flow cytometry, MLPCN library, primary screen (AID 2016);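 further: median GFP fluorescence of the barcode-gated MEP2-GFP cells per well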
Details: S. cerevisiae MEP2-GFP strain, 3 h, at 10 µM, hits give high values
For Cc1cccc2c(CCN)c[nH]c12, the GFP response vs DMSO was 105%. For CCCOC(=O)C1C2c3ccccc3C(c3ccccc32)C1C(=O)O (stereo not given), the GFP response vs DMSO was 99.1%. For NCCc1c[nH]c2ccc(O)cc12, the GFP response vs DMSO was 206% [may fluoresce violet] (active). Molecule COC1=CC=C2[C@H]3Cc4ccc(OC)c5c4[C@@]2(CCN3C)C1O5 (stereo not given in full) has a GFP response vs DMSO of 106%. C/C(CCc1c[nH]c2ccccc12)=N\O showed a GFP response vs DMSO of 105%.
